Source: PubChem (National Center for Advancing Translational Sciences (NCATS))
Shown are actives, neighbours in structure and some others; about 7% of the full set was active somewhere.
BAZ2B inh = qHTS Assay for Inhibitors of BAZ2B; AID 504333, 2011; hit rate 4.4% among 360,000; Bromodomain adjacent to zinc finger domain protein 2B (Homo sapiens), Q9UIF8; AlphaScreen BAZ2B-H3K14Ac peptide displacement; Potency, µM (doses to about 114 µM), without a hit: top-dose activity change, negative = inhibition, usual class: inhibitors; note: potency is the fitted concentration of half-maximal effect; % is set by controls: 0 for no effect and ±100 for the full control effect; nearly all actives have a fitted effect of over 60% in size
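BAZ2B (50 nM) with biotin-H3(5-23)K14Ac peptide (50 nM) in PBS pH 7.4, 0.01% Tween-20, preformed 30 min, then compound 30 min at room temperature; top concentration 110uM. AlphaScreen streptavidin donor/nickel chelate acceptor beads (10 ug/mL final), 20 min dark, signal read.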
HP1b binding inh = HTS for Inhibitors of HP1-beta Chromodomain Interactions with Methylated Histone Tails | AlphaScreen HP1-beta / biotin-H3K9me3 peptide binding | hit rate 0.56% among 390,000 | Potency, µM (top dose mostly 114 µM), for the others: at the highest dose activity change, negative = inhibition, actives largely listed as inhibitors | Chromobox protein homolog 1 (Homo sapiens), P83916 | AID 540317, 2011; note: potency is the fitted concentration of half-maximal effect; nearly all actives have a fitted effect of over 70% in size
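AlphaScreen: HP1-beta (50 nM) preformed 30 min with biotin-H3(1-18)K9me3 peptide (50 nM) in PBS pH 7.4, 0.01% Tween-20. Compound added for 30 min at RT, then streptavidin donor/nickel chelate acceptor beads (10 ug/mL) for 30 min.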
GCN5L2 inh = qHTS Assay for Inhibitors of GCN5L2; Histone acetyltransferase KAT2A (Homo sapiens), Q92830; GCN5L2 HAT assay, ThioGlo1 CoA-SH fluorescence; Potency, µM (doses to about 58.9 µM), without a hit: top-dose activity change, negative = inhibition, most hits filed as inhibitors; hit rate 0.21% among 390,000; AID 504327, 2011; note: potency is the fitted concentration of half-maximal effect; % is set by controls: 0 for no effect and ±100 for the full control effect
Target sequence (Q92830 whole entry, looked up): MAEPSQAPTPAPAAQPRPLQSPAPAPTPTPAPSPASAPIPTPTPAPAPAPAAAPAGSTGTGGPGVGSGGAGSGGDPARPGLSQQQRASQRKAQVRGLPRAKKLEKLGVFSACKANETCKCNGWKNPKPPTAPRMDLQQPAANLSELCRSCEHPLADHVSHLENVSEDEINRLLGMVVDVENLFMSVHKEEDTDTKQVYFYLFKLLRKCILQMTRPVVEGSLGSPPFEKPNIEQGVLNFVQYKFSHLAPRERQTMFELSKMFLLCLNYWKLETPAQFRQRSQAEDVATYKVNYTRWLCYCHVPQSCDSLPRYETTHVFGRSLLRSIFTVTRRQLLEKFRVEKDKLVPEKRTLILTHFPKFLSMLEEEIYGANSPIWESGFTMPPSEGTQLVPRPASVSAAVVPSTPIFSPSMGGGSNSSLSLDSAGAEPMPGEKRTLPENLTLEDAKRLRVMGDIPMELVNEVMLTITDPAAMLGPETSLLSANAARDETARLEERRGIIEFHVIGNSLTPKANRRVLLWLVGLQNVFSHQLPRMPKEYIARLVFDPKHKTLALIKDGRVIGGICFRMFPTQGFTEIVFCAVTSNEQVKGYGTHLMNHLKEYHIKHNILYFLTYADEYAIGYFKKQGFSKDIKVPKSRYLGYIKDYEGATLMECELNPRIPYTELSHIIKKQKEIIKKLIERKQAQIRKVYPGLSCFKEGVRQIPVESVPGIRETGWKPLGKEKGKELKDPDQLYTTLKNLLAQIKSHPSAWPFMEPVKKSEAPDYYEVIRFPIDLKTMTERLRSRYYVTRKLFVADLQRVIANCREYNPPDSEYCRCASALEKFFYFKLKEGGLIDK
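Free CoA generated was detected with ThioGlo1 (50uM) fluorescence at Ex340nm/Em540nm, read immediately and after 20 min at room temperature. Enzyme, 20 nM in HEPES pH 7.5 buffer, saw compounds 15 min before adding 75uM H3(1-25) peptide and 70uM acetyl-CoA.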
PI5P4K alpha inh = qHTS for Inhibitors of phosphatidylinositol 5-phosphate 4-kinase (PI5P4K). Phosphatidylinositol 5-phosphate 4-kinase type-2 alpha (Homo sapiens), P48426. PI5P4Kalpha enzyme, ADP-Glo luminescence, 60 min; active compounds read low. max response, %. hit rate 1.2% among 330,000; active = max response of -50% or lower; inconclusive = between -30% and -50%; inactive = -30% or higher; note: value at the top dose of about 77 µM; % is set by controls: 0 for no effect and ±100 for the full control effect
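ADP-Glo luminescence end-point read after a 60 min room-temperature kinase reaction of PI5P4Kalpha plus substrate, initiated with ATP at 5 microM final. Buffer: 0.038 M HEPES pH 7.4, EGTA, 0.1% CHAPS, 5% DMSO.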
JMJD2A Tudor = qHTS Assay for Inhibitors of JMJD2A-Tudor Domain; AlphaScreen JMJD2A-Tudor / H3K4me3 peptide binding; Potency, µM (doses to about 114 µM), without a hit: at the top dose activity change, negative = inhibition, actives largely listed as inhibitors; hit rate 4.4% among 390,000; note: potency is the fitted concentration of half-maximal effect; % is set by controls: 0 for no effect and ±100 for the full control effect; nearly all actives have a fitted effect of over 50% in size
PLK1 PBD block = qHTS for Inhibitors of PLK1-PDB (polo-like kinase 1 - polo-box domain): Primary Screen; Potency, µM, for the others: max response, negative = inhibition, actives largely listed as inhibitors; Plk1 PBD binding of FITC phosphopeptide, fluorescence polarization; Serine/threonine-protein kinase PLK1 (Homo sapiens), P53350; hit rate 2.8% among 360,000; note: potency is the fitted concentration of half-maximal effect; series mostly up to about 57 µM; % is set by controls: 0 for no effect and ±100 for the full control effect; nearly all actives have a fitted effect of over 65% in size
* hit, by the source's call; u = inconclusive; x = no result given; [ ] = dose if it differs, or a comment. Unless noted, calls come from the whole dose curve; as a rule, active = well fitted curve in the direction sought with a large enough effect; inconclusive = small, poorly fitted or top-dose-only effect, or another doubt; inactive = no such curve, though single readings can be large; an effect the other way counts as inactive or inconclusive.

SMILES | BAZ2B inh | HP1b binding inh | GCN5L2 inh | PI5P4K alpha inh | JMJD2A Tudor | PLK1 PBD block
Cc1c(Cc2ccccc2)c(=O)oc2cc(OCC(=O)N3CCC(C(=O)O)CC3)ccc12 | -4% | 19% | 4% | -8 | -18% | -15%
Cc1ccc(Nc2cnn(C34CC5CC(CC(CC(=O)O)(C5)C3)C4)c(=O)c2Cl)c(Cl)c1 | -18% | 30% | -3% | 4 | -8% | -7%
O=C1c2ccccc2-c2c1cccc2C(=O)N1CCN(C(=O)c2ccco2)CC1 | -6% | 19% | -5% | x | -12% | -28%
Cc1cccc(-n2ncc3c(N4CCN(c5ccccc5)CC4)ncnc32)c1 | -7% | 108% | -3% | x | 16µM* | x
CCOC(=O)C1=C(O)/C(=C/c2ccccn2)SC1=Nc1ccc(Cl)cc1 | -33% | 14% | -11% | 13 | -25% | 3%
N#CN=C1SCCS1 | -3% | -8% | -4% | -54* | u | 3.4µM*
Nc1nonc1C(=O)N/N=C/c1ccc(-c2cccc(C(=O)O)c2)o1 | u | x | -6% | x | x | x
CCN(CC)S(=O)(=O)c1cccc(NC(=O)COC(=O)/C=C/c2ccco2)c1 | 50µM* | 5% | -21% | -11 | -15% | -6%
Cn1nnnc1SCc1nc2scc(-c3ccccc3)c2c(=O)[nH]1 | -10% | 11% | 2% | -19 | -13% | 2%
COc1ccc(NS(=O)(=O)c2ccc(NC(=S)NC(=O)C(C)C)cc2)cc1 | u | -10% | -17% | -3 | -14%[11.4 µM] | u
Cc1ccc(C(=O)CSc2cc(C)[nH]c(=O)n2)cc1 | 45µM* | -4% | u | -24 | u | -29%
C(=N\N1CCN(c2ccccc2)CC1)/c1ccccc1 | -27% | 4% | -7% | -3 | u | 4%
O=C1c2ccc(-c3ccc(Cl)c(C(F)(F)F)c3)cc2S(=O)(=O)c2cccc(C(=O)N3CCN(c4ccc(Cl)cn4)CC3)c21 | x | -9% | -7% | 6 | u | -4%
CN(C)c1ccc(C(=S)NCc2ccco2)cc1 | u | u | -20% | -26 | u | 19µM*
CCCCC(c1nnnn1CCOC)N1CCN(Cc2ccccc2)CC1 (stereo unspecified) | -32% | 74% | -5% | 9 | -31% | -13%
CCN(CC)c1nc(-c2nn[nH]n2)nc(N(CC)CC)n1 | 4% | 23% | -1% | 1 | 89µM* | -10%
COc1ccccc1CNCC(=O)Nc1ccc(N(C)C)cc1 | 50µM* | -17% | 3% | 2 | 4µM* | 27µM*
Cc1cccc(-n2c(CCn3nc(C)c([N+](=O)[O-])c3C)n[nH]c2=S)c1 | -2% | 24% | 4% | x | 20µM* | -16%
CN(C)c1ccc(CNC(=O)C2Cc3c(-c4cccc(C(N)=O)c4)ccnc3O2)cc1 (stereo unspecified) | x | x | x | 5 | x | -20%
N=C1C=CC(=C(c2ccc(N)cc2)c2ccc(N)cc2)C=C1 | x | u | x | -53* | 7.1µM* | 5%
CCOc1ccc(-c2nonc2NC(=O)c2oc3ccc(F)cc3c2C)cc1 | 0% | 12% | -12% | x | -11% | x
O=C(O)c1cccc(-c2ccc(/C=c3/sc4nc5ccccc5n4c3=O)o2)c1 | 25µM* | u | -16% | u | 22µM* | 0%
CC(=O)c1sc2nsc(SCCN3CCCC3)c2c1N | u | u | -12% | u | 89µM* | 7.5µM*
COc1ccc(/C=C/C2=CC(C)(C)NC(=S)N2)cc1 | -14% | 14% | -2% | 2 | -8%[57.1 µM] | -14%
O=C(Oc1ccc(=O)n(-c2ccccc2)n1)c1cccc(Cl)c1 | 6% | 49% | -9% | -12 | -8% | 6.7µM*
SMILES | BAZ2B inh | HP1b binding inh | GCN5L2 inh | PI5P4K alpha inh | JMJD2A Tudor | PLK1 PBD block
COc1ccc(NC(=O)CNCc2ccc(Cl)cc2)cc1S(=O)(=O)N1CCOCC1 | x | u | -1% | 0 | 3.5µM* | 5%
CCN(CC(=O)NCCC1=CCCCC1)S(=O)(=O)c1ccccc1 | 1% | 48% | 1% | 1 | -15%[11.4 µM] | u
CC12CCC(C(=O)N(CSC(=S)N/N=C\c3ccccc3O)C1=O)C2(C)C (stereo unspecified) | 2.8µM* | -15% | -7% | -20 | 40µM* | u
CCN(CC)c1ccc(CN2CCC(C(=O)NCc3ccc(C)cc3)CC2)cc1 | -13% | u | -10% | 1 | 20µM* | -2%
CCOC(=O)c1cnc2ccc(C(=O)OC)cc2c1Nc1ccc(N2CCOCC2)cc1 | 18µM* | u | 2% | x | 50µM* | x
CNS(=O)(=O)c1cn(CC(=O)Nc2ccc(OC)c(Cl)c2)cc1S(=O)(=O)NC | -28% | 11% | -14% | x | -1% | x
COc1ccc(OC)c2cc3ccccc3cc12 | x | u | x | -60* | u | 2.7µM*
CSc1nnc(N2C(=O)C(O)=C(C(=O)c3ccco3)C2c2ccccc2F)s1 (stereo unspecified) | -39% | -24% | -22% | u | 50µM* | -13%
S=C(Nc1ccccc1)c1ccccn1 | 35µM* | u | 0% | 2 | 56µM* | -17%
O=S1(=O)N=C(Oc2cccc(C(F)(F)F)c2)c2ccccc21 | x | x | x | x | -26% | x
CSC[C@H](NC(=O)COc1cc2c(c3oc(=O)c(C)c(C)c13)CCC(C)(C)O2)C(=O)O | -5% | 16% | -24% | 10 | -15% | -14%
CCOC(=O)c1cc(CC)sc1NC(=O)c1ccc2c(c1)OCCO2 | 44% | 74% | -6% | 1 | -1%[11.4 µM] | 21µM*
CCN(C(=O)COC(=O)c1cc(-c2ccc(C)o2)nc2ccccc12)C1CCS(=O)(=O)C1 (stereo unspecified) | -2% | 5% | u | u | 89µM* | -12%
O=c1oc2ccccc2c2oc3cc(O)c(O)cc3c12 | 40µM* | u | -18% | -64* | 7.9µM* | -24%
CCCCN(CCCC)CCNC(=O)c1cc(-c2cccnc2)nc2ccc(S(=O)(=O)N3CCC(C)CC3)cc12 | 8% | 51% | -5% | x | -11% | x
COc1ccc(/C=C/C(=O)NC(=S)Nc2ccc(S(=O)(=O)Nc3cc(OC)ncn3)cc2)cc1 | -20% | 7% | -12% | -11 | -20% | u
CCOc1ccc(NC(=O)CN(C)C(=O)c2ccc3[nH]c4c(c3c2)CC(C)CC4)cc1OCC (stereo unspecified) | u | u | -20% | 2 | u | 2%
COc1ccc(C(NC(C)=O)c2cc(Cl)c3cccnc3c2O)cc1 (stereo unspecified) | u | 58% | -6% | -1 | u | 1%
Cc1cc(OC(C)C(=O)N(Cc2ccco2)Cc2ccccc2F)cc(C)c1Cl (stereo unspecified) | 29% | 36% | -10% | x | -2% | x
O=C1CC(NC2CCN(C(=O)c3cccc(F)c3)CC2)C(=O)N1 (stereo unspecified) | -8% | 8% | -4% | 2 | -4% | 0%
CCOC(=O)CNC(=O)c1sc2ncnc(N3CCc4ccccc4C3)c2c1C | -5% | 2% | -18% | -3 | -19% | -11%
